Nine molecules from PubChem BioAssay (NCI) can be followed below.

Holding throughout (assay): NCI-60 one-dose screen, 48 h (100 = growth as untreated, 0 = no growth, -100 = all killed)
The test system of test [1] is NCI-H23 lung. Particulars: 10 µM unless noted.
Test [2] concerns NCI-H226 lung. The settings on record: 10 µM unless noted.
Test [3] deals with NCI-H322M lung. Particulars: 10 µM unless noted.
For test [4], the system named is HOP-62 NSCLC. The settings on record: 10 µM unless noted.
The subject of test [5] is NCI-H460 lung. Particulars: 10 µM unless noted.
The subject of test [6] is HOP-92 NSCLC. Particulars: 10 µM.
In test [7] the test system is NCI-H522 lung. Particulars: 10 µM unless noted.
The subject of test [8] is A549/ATCC NSCLC. Particulars: 10 µM unless noted.
The test system of test [9] is 786-0 renal. Particulars: 10 µM unless noted.
For test [10], the system named is COLO 205 colon. Particulars: 10 µM unless noted.
Test [11] relates to DU-145 prostate. Particulars: 10 µM unless noted.
For test [12], the system named is K-562 leukemia. The settings on record: 10 µM unless noted.
The subject of test [13] is MALME-3M melanoma. Particulars: 10 µM unless noted.
The test system of test [14] is MDA-MB-231 breast. The settings on record: 10 µM unless noted.
For test [15], the system named is SF-268 CNS. Particulars: 10 µM unless noted.
Test [16] relates to SF-295 CNS. Particulars: 10 µM unless noted.
Test [17] concerns SF-539 CNS. Particulars: 10 µM unless noted.
For test [18], the system named is UACC-257 melanoma. Particulars: 10 µM unless noted.

About 83,000 compounds went through this panel and 20% of them were active in at least one assay; those are over-represented in the sample as a whole.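 Negative percent growth values reflect cell death: -40 means 40% of the cells present at the start died, and -100 means all died.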 Values without a mark were called inactive. Activity calls are given as the source filed them. Rule for the calls: active = growth percent below 10; inactive = the rest.

Consider `COc1ccccc1NC1=C(Cl)C(=O)c2nc(C)ccc2C1=O`, for which the growth in test [1] is -8.37% (active); in test [2], 29.6%; in [3], 71.1%; in test [4] it was 74.1%; in [5] it was 70.8%; in test [6], -83.8% (active). In addition, the growth in test [7] was -48.5% (active); in test [8], 101%; in [9] it was 9.17% (active); in test [10] it was 111%; in [11], -57.3% (active); in [12], -21.1% (active). The growth in test [13] is -55.9% (active); in test [14] it was -57.3% (active); in test [15], 47.4%; in test [16], 96.6%; in [17], 1.78% (active); in test [18], -82.7% (active).
In the case of `O=C(NCCn1ccnc1)c1ccc(-c2nc3ccc4[nH]ncc4c3c3c2CCCC3)cc1`, the growth in test [1] was 71%; in [2], 69.7%; in [3] it was 83.8%; in test [4], 55.4%; in test [5] it was 59.9%; in test [6], 46.9%. For the same molecule, the growth was 3.21% (active) in test [7]; 97.3% in test [8]; 75.6% in [9]; 56.1% in test [10]; 62.7% in test [11]; 24.1% in [12]. Besides, the growth in [13] was 41.9%; in test [14] it was 66.1%; in test [15], 48%; in test [16] it was 77.1%; in [17], 50.9%; in [18], 92.9%.
As for `NC(N)=Nc1ccc(Oc2ccc(Nc3ccc(Cl)c(C(F)(F)F)c3)cc2)cc1`, the growth was 11.8% in [1]; 48.9% in [2]; 68.5% in [3]; 76.4% in test [4]; -0.702% (active) in [5]; 34.1% in [6]. Moreover, the growth in test [7] is 18.2%; in test [9], 34.6%; in test [10], 20%; in [11] it was 39%; in test [12], 7.03% (active); in [13], 61.7%. Further, the growth is 28.4% in test [14]; 39% in test [15]; 22.3% in [16]; 25.5% in [17]; 68.3% in [18].
On to `O=C1[C@H]2Cc3c([nH]c4ccccc34)[C@@H](c3c(Cl)cccc3Cl)N2C(=O)CN1C1CCN(CC2CCCCC2)CC1`, for which the growth in test [1] is 94.5%; in [2], 86.1%; in [3] it was 94.7%; in test [4], 93.3%; in test [5], 63.6%; in test [6], 54.9%. For the same molecule, the growth in test [7] was 101%; in [8], 94.3%; in test [9] it was 83.2%; in test [10], 105%; in [11] it was 48.9%; in test [12] it was 9.76% (active). For the same molecule, the growth in [13] was 85.5%; in [14], 75%; in test [15], 84.4%; in test [16], 105%; in test [17] it was 95.4%; in test [18] it was 110%.
As for `C=CCn1c(SCC(=O)Nc2ccc(C(=O)/C=C/c3ccc(Br)cc3)cc2)nnc1-c1c[nH]c2ccccc12`, the growth in test [1] was 90%; in [2] it was 84.7%; in test [3], 93.7%; in [4], 92.7%; in [5], 95.4%; in [6], 86.4%. Further, the growth was 82.5% in [7]; 73.5% in test [8]; 102% in test [9]; 109% in test [10]; 91.6% in test [11]; 66.8% in test [12]. The growth was 91% in [13]; 86.2% in [14]; 70.7% in test [15]; 90.2% in [16]; 88.2% in test [17]; 107% in test [18].
Regarding `COc1cc2oc(-c3cccc(NC(=O)c4cc(N)ccc4Cl)c3)cc(=O)c2c(OC)c1OC`, the growth was 102% in test [1]; 97.1% in test [2]; 105% in [3]; 111% in test [4]; 104% in test [5]; 51.9% in test [6]. The growth in test [7] is 101%; in test [8] it was 103%; in test [9], 85.2%; in [10], 117%; in [11], 99.7%; in [12], 83.7%. Besides, the growth in [13] was 100%; in test [14], 87.8%; in [15], 98.2%; in [16] it was 91.4%; in test [17], 94.8%; in test [18], 127%.
As to `CCn1c2ccccc2c2cc(-n3nncc3-c3ccccc3)ccc21`, the growth in [1] was 7.25% (active); in [2] it was 47.8%; in test [3], 45.1%; in [4] it was 66%; in test [5], 0.528% (active); in [6] it was 57.8%. For the same molecule, the growth in test [7] is 4.55% (active); in test [8], 24.5%; in [9], 31.6%; in [10] it was -10.9% (active); in test [11], 13.3%; in [12], 10.3%. The growth in [13] is 56.3%; in test [14], 27.2%; in test [15], 35.2%; in [16] it was 15.7%; in test [17], -17.7% (active); in [18] it was 85.4%.
On to `COc1cc(C2N=C(NNc3ccccc3)NC(C)=C2C(C)=O)ccc1O` (centres undefined), for which the growth in test [1] was 96.7%; in [2], 86.5%; in test [3] it was 88.1%; in test [4] it was 82%; in [5], 106%; in test [6], 90.4%. Further, the growth in test [7] was 78.5%; in [9], 102%; in [10] it was 113%; in [11], 108%; in test [12] it was 66.8%; in test [13] it was 106%. The growth in [14] was 76.8%; in [15] it was 86.3%; in test [16] it was 101%; in test [17] it was 98.7%; in test [18], 110%.
`C=CCN(C)S(=O)(=O)/N=C1\NC(=O)NC1=C(Cl)Cl`: the growth in test [1] is 37.5%; in test [2], 89%; in test [3], 95%; in test [4], 76.5%; in test [5] it was 45.6%; in test [6], -23.4% (active). Also, the growth in [7] is -57% (active); in test [9] it was 32.2%; in [10] it was -40.8% (active); in [11], 72.8%; in test [12], -3.52% (active); in [13], -69.4% (active). Further, the growth in [14] was -25.5% (active); in test [15] it was 32.2%; in test [16], 102%; in [17], -23.6% (active); in test [18], 57.4%.
